# Reference: publication PMC3218832
# Biological target: RELARELA (p65 homodimer) (Homo sapiens, UniProt Q04206 1-307)
# Assay: protein binding microarray; high values mean tight binding
# Conditions: dsDNA, one strand shown
# Sequence of RELARELA (p65 homodimer) (Q04206 1-307): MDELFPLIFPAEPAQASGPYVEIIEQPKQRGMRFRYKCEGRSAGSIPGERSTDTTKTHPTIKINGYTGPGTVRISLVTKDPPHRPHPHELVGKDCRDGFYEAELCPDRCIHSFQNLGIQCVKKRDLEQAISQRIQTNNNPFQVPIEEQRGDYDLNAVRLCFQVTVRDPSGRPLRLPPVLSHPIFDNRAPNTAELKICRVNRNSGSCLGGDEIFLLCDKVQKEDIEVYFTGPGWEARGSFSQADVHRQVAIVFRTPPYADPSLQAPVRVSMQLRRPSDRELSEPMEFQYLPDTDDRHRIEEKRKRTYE
row,Sequence,binding signal [z-score]
1,CAATGGTTCCT,0.0242
2,AAATACACCCC,-0.0111
3,CAAAATGCCCT,0.196
4,AAAGGATCCCT,-0.446
5,CGAAGCATCCT,-1.05
6,GGGTGTTCCCC,1.97
7,AGGATCTCCCC,0.594
8,GAGAATTCCCT,1.81
9,GAAATAGTCCC,0.835
10,CGAGTGACCCT,-1.21
11,CGAAAGGCCCT,-0.835
12,CGATGTCTCCT,-0.49
13,AGATTTATCCC,-0.076
14,CGGAGTATCCC,0.97
15,GGAAGAACCCC,0.624
16,GGGGTGTTCCT,1.06
17,AGGAGTGTCCC,1.3
18,AGGGAGTTCCT,0.744
19,CAGGTACCCCT,-0.0502

row,Sequence,binding signal [z-score]
1,GGAGGAGTCCC,0.299
2,GAATAACTCCT,-0.147
3,CGGTTTACCCC,0.939
4,CAATTCGTCCC,0.717
5,GGATAGTCCCT,1
6,CGGTAAACCCT,0.285
7,GAGGAAATCCT,0.229
8,CAGTGACCCCT,-0.538
9,CAGTGCATCCT,-0.475
10,CAGGGGTTCCT,-0.143
11,CGGAAGCTCCT,-0.12
12,GAAAACATCCC,0.244
13,AGATAGATCCT,-0.82
14,AGATGGTCCCC,-0.243
15,GAAAATATCCT,-0.0981
16,CAAGTAATCCC,-0.158
17,GGAAGTTTCCC,2.98
18,GAGGAGGCCCT,-1.17
19,GAGAACTTCCT,0.439

# Biological target: p50p50 homodimer (Homo sapiens, UniProt P19838 7-356)
# Assay: as above
# Conditions: dsDNA, one strand shown
# Sequence of p50p50 homodimer (P19838 7-356): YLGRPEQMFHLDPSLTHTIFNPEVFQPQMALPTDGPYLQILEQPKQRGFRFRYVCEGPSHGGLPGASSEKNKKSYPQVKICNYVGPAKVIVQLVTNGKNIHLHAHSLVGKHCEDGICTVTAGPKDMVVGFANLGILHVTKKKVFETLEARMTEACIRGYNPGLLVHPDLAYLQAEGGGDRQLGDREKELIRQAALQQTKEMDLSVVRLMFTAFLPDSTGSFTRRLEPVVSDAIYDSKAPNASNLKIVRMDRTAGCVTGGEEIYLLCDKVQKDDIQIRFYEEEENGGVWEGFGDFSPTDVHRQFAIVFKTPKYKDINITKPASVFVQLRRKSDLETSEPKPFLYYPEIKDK
row,Sequence,binding signal [z-score]
1,CAATGGTTCCT,-1.26
2,AAATACACCCC,0.252
3,CAAAATGCCCT,-0.106
4,AAAGGATCCCT,-0.455
5,CGAAGCATCCT,-3.51
6,GGGTGTTCCCC,0.783
7,AGGATCTCCCC,1.02
8,GAGAATTCCCT,1.39
9,GAAATAGTCCC,1.16
10,CGAGTGACCCT,-1.33
11,CGAAAGGCCCT,-0.751
12,CGATGTCTCCT,-1.36
13,AGATTTATCCC,-0.338
14,CGGAGTATCCC,-0.805
15,GGAAGAACCCC,0.621
16,GGGGTGTTCCT,0.337
17,AGGAGTGTCCC,0.0859
18,AGGGAGTTCCT,0.856
19,CAGGTACCCCT,0.353

row,Sequence,binding signal [z-score]
1,GGAGGAGTCCC,0.853
2,GAATAACTCCT,-1.37
3,CGGTTTACCCC,0.564
4,CAATTCGTCCC,0.108
5,GGATAGTCCCT,1.18
6,CGGTAAACCCT,-0.188
7,GAGGAAATCCT,-0.905
8,CAGTGACCCCT,-0.115
9,CAGTGCATCCT,-2.12
10,CAGGGGTTCCT,0.529
11,CGGAAGCTCCT,-1.95
12,GAAAACATCCC,-0.173
13,AGATAGATCCT,-1.87
14,AGATGGTCCCC,0.441
15,GAAAATATCCT,-1.17
16,CAAGTAATCCC,-0.156
17,GGAAGTTTCCC,0.874
18,GAGGAGGCCCT,-1.07
19,GAGAACTTCCT,-0.697

# Biological target: T1, p52p52 homodimer (Homo sapiens, UniProt Q00653 4-332)
# T1 sequence: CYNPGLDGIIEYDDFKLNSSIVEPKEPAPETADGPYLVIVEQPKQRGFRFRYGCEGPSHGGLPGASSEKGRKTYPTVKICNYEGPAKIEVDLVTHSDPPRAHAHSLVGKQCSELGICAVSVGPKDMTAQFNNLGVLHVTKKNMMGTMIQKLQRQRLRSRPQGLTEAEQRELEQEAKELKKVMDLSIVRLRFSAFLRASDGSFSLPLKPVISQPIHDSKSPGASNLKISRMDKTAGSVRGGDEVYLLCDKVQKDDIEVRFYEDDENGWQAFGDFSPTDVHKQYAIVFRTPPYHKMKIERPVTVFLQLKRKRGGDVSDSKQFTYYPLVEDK
# Assay: as above
# Conditions: dsDNA, one strand shown
row,Sequence,binding signal [z-score]
1,CAATGGTTCCT,-0.536
2,AAATACACCCC,0.0531
3,CAAAATGCCCT,-0.35
4,AAAGGATCCCT,-0.198
5,CGAAGCATCCT,-0.775
6,GGGTGTTCCCC,3.21
7,AGGATCTCCCC,0.969
8,GAGAATTCCCT,2.1
9,GAAATAGTCCC,1.31
10,CGAGTGACCCT,-0.545
11,CGAAAGGCCCT,-0.447
12,CGATGTCTCCT,-0.736
13,AGATTTATCCC,-0.0792
14,CGGAGTATCCC,-0.256
15,GGAAGAACCCC,0.666
16,GGGGTGTTCCT,0.617
17,AGGAGTGTCCC,0.362
18,AGGGAGTTCCT,1.12
19,CAGGTACCCCT,0.356

row,Sequence,binding signal [z-score]
1,GGAGGAGTCCC,0.586
2,GAATAACTCCT,-0.713
3,CGGTTTACCCC,0.746
4,CAATTCGTCCC,0.533
5,GGATAGTCCCT,1.57
6,CGGTAAACCCT,0.217
7,GAGGAAATCCT,-0.463
8,CAGTGACCCCT,-0.0283
9,CAGTGCATCCT,-0.705
10,CAGGGGTTCCT,0.77
11,CGGAAGCTCCT,-0.752
12,GAAAACATCCC,-0.106
13,AGATAGATCCT,-0.716
14,AGATGGTCCCC,0.342
15,GAAAATATCCT,-0.53
16,CAAGTAATCCC,-0.0587
17,GGAAGTTTCCC,1.24
18,GAGGAGGCCCT,-0.602
19,GAGAACTTCCT,-0.718

# Biological target: RELA (p65) subunit of heterodimer;p50 subunit (Homo sapiens;Homo sapiens, UniProt Q04206;P19838 1-307;7-356)
# Assay: as above
# Conditions: dsDNA, one strand shown
# Sequence of RELA (p65) subunit of heterodimer;p50 subunit (Q04206 1-307, chain 1 of 2): as the sequence (Q04206 1-307) above
# Sequence of RELA (p65) subunit of heterodimer;p50 subunit (P19838 7-356, chain 2 of 2): as the sequence (P19838 7-356) above
row,Sequence,binding signal [z-score]
1,CAATGGTTCCT,-0.894
2,AAATACACCCC,0.224
3,CAAAATGCCCT,-0.0537
4,AAAGGATCCCT,-0.582
5,CGAAGCATCCT,-1.25
6,GGGTGTTCCCC,2.14
7,AGGATCTCCCC,1.28
8,GAGAATTCCCT,1.68
9,GAAATAGTCCC,1.16
10,CGAGTGACCCT,-0.827
11,CGAAAGGCCCT,-0.366
12,CGATGTCTCCT,-0.843
13,AGATTTATCCC,-0.321
14,CGGAGTATCCC,0.294
15,GGAAGAACCCC,1.02
16,GGGGTGTTCCT,0.455
17,AGGAGTGTCCC,0.736
18,AGGGAGTTCCT,0.667
19,CAGGTACCCCT,0.304

row,Sequence,binding signal [z-score]
1,GGAGGAGTCCC,0.889
2,GAATAACTCCT,-0.733
3,CGGTTTACCCC,0.807
4,CAATTCGTCCC,-0.0179
5,GGATAGTCCCT,1.47
6,CGGTAAACCCT,-0.158
7,GAGGAAATCCT,-0.399
8,CAGTGACCCCT,-0.321
9,CAGTGCATCCT,-0.986
10,CAGGGGTTCCT,-0.0941
11,CGGAAGCTCCT,-1.05
12,GAAAACATCCC,-0.0842
13,AGATAGATCCT,-1.06
14,AGATGGTCCCC,0.0737
15,GAAAATATCCT,-0.742
16,CAAGTAATCCC,-0.365
17,GGAAGTTTCCC,1.47
18,GAGGAGGCCCT,-1.02
19,GAGAACTTCCT,-0.503
